Results published in the supplement of paper PMC3334620.
The full ranking holds about 33,000 sequences; the median of “E-score (-0.5 to 0.5)” is about -0.0034, and the highest 2% start at about 0.25. This excerpt belongs to a sample that is enriched for the highest values.

target: T1, Yap3 (UniProt P38749); assay: PBM E-score (8-mer binding enrichment) (E-score (-0.5 to 0.5)); higher = stronger / more preferred TF binding; settings: protein concentration: 100 nM; construct: GST-full length
T1 sequence: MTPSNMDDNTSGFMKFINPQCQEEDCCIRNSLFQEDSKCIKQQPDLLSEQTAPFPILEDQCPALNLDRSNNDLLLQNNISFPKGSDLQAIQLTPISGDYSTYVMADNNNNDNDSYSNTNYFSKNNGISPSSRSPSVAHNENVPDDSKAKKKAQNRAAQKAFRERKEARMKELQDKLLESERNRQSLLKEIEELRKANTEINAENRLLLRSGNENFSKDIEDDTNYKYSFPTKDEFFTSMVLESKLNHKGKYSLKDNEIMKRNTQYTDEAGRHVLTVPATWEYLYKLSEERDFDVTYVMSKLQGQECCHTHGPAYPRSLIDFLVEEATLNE
Experimental: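 Universal 'all 10-mer' protein binding microarrays (Agilent AMADID 015681) probed with GST-tagged S. cerevisiae TFs (full-length or DBD) made by in vitro transcription/translation (PURExpress), about 100-200 nM. Bound TF was detected with fluorescent anti-GST. Each ungapped 8-mer (which stands for itself and its reverse complement) is scored by the PBM enrichment score (E-score), a modified Wilcoxon-Mann-Whitney statistic from -0.5 to +0.5, computed with the Universal PBM Analysis Suite. Scale: above 0.35 generally sequence-specific binding.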

Going from CGGCGTAC to ACGGTTGC, the “PBM E-score” value rises from -0.15 to -0.0961.

First: TCCTGTCA
Second: CCCTGGCC
The “PBM E-score” value of the first is higher: -0.0145 for the first, -0.333 for the second.

Going from AAATCCAT to AAATCCAC, the “PBM E-score” value falls from 0.29 to 0.0662.

First: AAATCCAG
Second: CCGCTGTA
The “PBM E-score” value of the first is higher: 0.249 for the first, 0.117 for the second.

Going from ATATAATG to CTATAAGA, the “PBM E-score” value falls from 0.2 to 0.182.

First: GGATAATA
Second: CTATAATA
The “PBM E-score” value of the first is lower: 0.0461 for the first, 0.0592 for the second.

Compared with GTATAACA, ATATAATA is higher in “PBM E-score” value: 0.133 for the first, 0.299 for the second.

Compared with ATATAAGA, GTATAAGA is lower in “PBM E-score” value: 0.346 for the first, 0.0832 for the second.

Compared with GTATAATA, AGTAAGCA is lower in “PBM E-score” value: 0.287 for the first, 0.00993 for the second.

First: AATCTGCG
Second: AGCCCGCA
The “PBM E-score” value of the first is higher: -0.0221 for the first, -0.123 for the second.

Going from AGCAACGC to AGTTTCGG, the “PBM E-score” value rises from -0.0123 to 0.0851.

Compared with GTTAATGA, CCTAATTA is higher in “PBM E-score” value: 0.133 for the first, 0.136 for the second.

First: ATTAATTC
Second: GCTAATAA
The “PBM E-score” value of the first is higher: 0.3 for the first, 0.144 for the second.

Going from ATTAATTG to GCTAATTA, the “PBM E-score” value rises from 0.245 to 0.279.

Compared with GTTAATTA, ACTAATTA is higher in “PBM E-score” value: 0.262 for the first, 0.362 for the second.

First: ATTAATTA
Second: CTTAATTA
The “PBM E-score” value of the first is higher: 0.241 for the first, 0.174 for the second.

Compared with ACTAATTC, ACTAATTG is lower in “PBM E-score” value: 0.178 for the first, 0.167 for the second.

First: AGAGATCA
Second: AAACGAGT
The “PBM E-score” value of the first is lower: 0.0988 for the first, 0.217 for the second.

First: CAAGCTAA
Second: CTTTTAAC
The “PBM E-score” value of the first is lower: -0.0766 for the first, 0.0122 for the second.

Compared with AACAAAGT, AGCGAGCC is lower in “PBM E-score” value: 0.221 for the first, -0.122 for the second.

Going from AAAGACTG to GTATTATA, the “PBM E-score” value rises from -0.0469 to 0.329.

First: GTATTAGA
Second: GTATTACA
The “PBM E-score” value of the first is lower: 0.217 for the first, 0.291 for the second.

First: CTATTACA
Second: CTATTATA
The “PBM E-score” value of the first is higher: 0.163 for the first, 0.145 for the second.

First: ATATTATA
Second: CCTTAAAG
The “PBM E-score” value of the first is higher: 0.186 for the first, 0.06 for the second.

Compared with CAAGTTGG, GTTGCTAA is higher in “PBM E-score” value: 0.106 for the first, 0.251 for the second.

First: CACCTGGG
Second: AAGCCTGG
The “PBM E-score” value of the first is lower: -0.178 for the first, -0.0378 for the second.

Compared with CCATCGTA, AAACAGCG is higher in “PBM E-score” value: 0.0169 for the first, 0.2 for the second.

Going from CCAGTAAC to AAATATGT, the “PBM E-score” value rises from 0.0196 to 0.286.

First: GAATATAA
Second: CAATATAG
The “PBM E-score” value of the first is lower: 0.195 for the first, 0.218 for the second.

Going from CAATATAC to AGATATAA, the “PBM E-score” value rises from 0.112 to 0.211.

Going from TAATATAA to AAATATAA, the “PBM E-score” value falls from 0.344 to 0.275.

Going from TCATATAA to AAATATGA, the “PBM E-score” value rises from 0.203 to 0.224.

Compared with AAATATGC, CAATATAA is higher in “PBM E-score” value: 0.00442 for the first, 0.307 for the second.

Going from AGGATTGA to AGCAAGAT, the “PBM E-score” value rises from 0.129 to 0.14.

Compared with AATTTCTG, ATCCCATA is lower in “PBM E-score” value: 0.089 for the first, -0.106 for the second.

First: GTTGCATA
Second: ATTTAGCC
The “PBM E-score” value of the first is lower: -0.0298 for the first, 0.0798 for the second.

Compared with AGGGAGTC, AAAAATAG is higher in “PBM E-score” value: -0.235 for the first, 0.225 for the second.

Going from AAAAATAC to AACGATAC, the “PBM E-score” value falls from 0.14 to 0.0446.

Compared with AACGATAG, AAATATAT is higher in “PBM E-score” value: 0.116 for the first, 0.285 for the second.

Going from AAAAATAT to AAATATAG, the “PBM E-score” value falls from 0.342 to 0.117.

Compared with AACTATAC, AACTATAT is higher in “PBM E-score” value: 0.0711 for the first, 0.309 for the second.

Going from AAATATAC to AACTATAG, the “PBM E-score” value falls from 0.19 to 0.0554.

Going from AACGATAT to AACTCATT, the “PBM E-score” value falls from 0.269 to 0.0581.

First: CTCCCTCA
Second: CCTCAAGG
The “PBM E-score” value of the first is higher: -0.122 for the first, -0.145 for the second.

First: CTCATTCC
Second: CTGCCCAA
The “PBM E-score” value of the first is higher: 0.139 for the first, -0.122 for the second.

Compared with GCCGAATA, AAACCACC is lower in “PBM E-score” value: 0.115 for the first, 0.0609 for the second.

Going from ATCGACTC to AGTAGAAG, the “PBM E-score” value rises from -0.161 to 0.0935.

Compared with AGTCATGG, AGCTTTAA is lower in “PBM E-score” value: 0.0946 for the first, 0.0942 for the second.

First: CAGTATGA
Second: AAGTATGA
The “PBM E-score” value of the first is higher: 0.143 for the first, 0.0367 for the second.

First: GAATATGA
Second: CCATATGA
The “PBM E-score” value of the first is higher: 0.168 for the first, 0.00159 for the second.

Compared with TAATATGA, GCATATGA is lower in “PBM E-score” value: 0.297 for the first, 0.214 for the second.

First: CAATATGA
Second: TAGTATGA
The “PBM E-score” value of the first is lower: 0.174 for the first, 0.255 for the second.

Compared with TCATATGA, AGTTGATC is lower in “PBM E-score” value: 0.317 for the first, 0.0597 for the second.

First: GACAGGTC
Second: AAGGTTCC
The “PBM E-score” value of the first is lower: -0.226 for the first, -0.0546 for the second.

Compared with AAAGTATA, CAAGTATA is lower in “PBM E-score” value: 0.235 for the first, -0.0229 for the second.

Compared with TAAGTATA, CCTCGCTC is lower in “PBM E-score” value: 0.275 for the first, 0.0543 for the second.

First: AGAGAACA
Second: GGCCCCCC
The “PBM E-score” value of the first is higher: 0.206 for the first, -0.461 for the second.

Going from CCCACACA to TTAACGAA, the “PBM E-score” value rises from -0.0183 to 0.179.

First: ACAACCAG
Second: ACAACCAT
The “PBM E-score” value of the first is lower: 0.0808 for the first, 0.334 for the second.

First: ACAACCAC
Second: GAATTCCA
The “PBM E-score” value of the first is lower: 0.0359 for the first, 0.195 for the second.

First: TATTTCCA
Second: AAATTCGG
The “PBM E-score” value of the first is lower: 0.00077 for the first, 0.153 for the second.

First: AAATTCGT
Second: CAATTCCA
The “PBM E-score” value of the first is higher: 0.312 for the first, -0.102 for the second.

First: AATTTCCA
Second: GATTTCCA
The “PBM E-score” value of the first is higher: 0.267 for the first, 0.0257 for the second.

Compared with AAATTCCA, AAATTCGC is lower in “PBM E-score” value: 0.269 for the first, 0.129 for the second.

Going from GTCTTGAA to AAGAACGA, the “PBM E-score” value rises from 0.0256 to 0.142.

Compared with CCAATTGA, GAACGCAC is higher in “PBM E-score” value: 0.0344 for the first, 0.0357 for the second.

Going from AGAGGTAA to AGAGGTAT, the “PBM E-score” value rises from -0.0121 to 0.256.

Compared with AGAGGTAC, ATCCGATG is higher in “PBM E-score” value: -0.248 for the first, 0.0814 for the second.

Compared with ATTAGACG, TATGTAAA is higher in “PBM E-score” value: 0.104 for the first, 0.262 for the second.

First: AATGTAAT
Second: ACTGTAAC
The “PBM E-score” value of the first is higher: 0.253 for the first, 0.0996 for the second.

First: GACGTAAA
Second: CATGTAAA
The “PBM E-score” value of the first is lower: 0.0343 for the first, 0.0358 for the second.

Compared with CACGTAAA, CCTGTAAA is lower in “PBM E-score” value: -0.0521 for the first, -0.0789 for the second.

Compared with AATGTAAG, ACTGTAAA is lower in “PBM E-score” value: 0.307 for the first, 0.257 for the second.

First: AATGTAAA
Second: TACGTAAA
The “PBM E-score” value of the first is lower: 0.231 for the first, 0.319 for the second.

Going from CATGTAAG to TAGATGAA, the “PBM E-score” value falls from 0.155 to 0.082.

Compared with CCGATGTC, AATAGCTA is higher in “PBM E-score” value: 0.0178 for the first, 0.0193 for the second.

Going from AGTGATCC to GGGATCGA, the “PBM E-score” value falls from -0.0505 to -0.124.

First: AACGTAAC
Second: CGCGTAAA
The “PBM E-score” value of the first is lower: 0.201 for the first, 0.255 for the second.

First: AACGTAAT
Second: TGCGTAAA
The “PBM E-score” value of the first is higher: 0.353 for the first, 0.132 for the second.

First: AACGTAAA
Second: CGCGTAAG
The “PBM E-score” value of the first is higher: 0.2 for the first, 0.158 for the second.

Compared with CAAGAAAC, TACAACTA is lower in “PBM E-score” value: 0.197 for the first, -0.028 for the second.

Compared with AGCCCACA, AATGGAGG is lower in “PBM E-score” value: -0.117 for the first, -0.119 for the second.

Going from GATTTTAC to CATTTTAG, the “PBM E-score” value falls from 0.161 to 0.121.

Compared with CATTTTAA, ATTTTTAC is lower in “PBM E-score” value: 0.219 for the first, 0.0674 for the second.

Going from AATTTTAC to AATTTTAT, the “PBM E-score” value rises from 0.258 to 0.266.

Going from CATTTTAC to AATTTTAG, the “PBM E-score” value falls from 0.332 to 0.107.

Going from AAATTTAT to CCTTCTCG, the “PBM E-score” value falls from 0.144 to -0.134.

Going from AGGTTTCA to GATACTAC, the “PBM E-score” value rises from 0.0131 to 0.0824.
